Measured values taken from PubChem BioAssay AID624504 (Sanford-Burnham Center for Chemical Genomics, 2012).
The whole screen tested about 5,000 compounds, of which about 3,900 (78%) were called active. Cut-off read from the data, not from the text of the source: active = inhibition above about 22%; inactive = the rest. So high a share suggests a set chosen from earlier hits. Only a sample is shown.

Assay: fluorescence retest of MPTP screen hits in isolated mitochondria, single concentration (AID 624504);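 note: 0% = DMSO vehicle and 100% = positive control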
Settings: membrane potential, Rhodamine 123 fluorescence, at 10 µM, stronger effect = higher value
With Cc1csc(NC(=S)Nc2cccc(Cl)c2)n1 the inhibition was 73.4% (active). With Fc1ccc2[nH]c3c(N4CCSCC4)ncnc3c2c1 the inhibition was 94% (active). In the case of Fc1cc(F)c2nc(Nc3nc4c(F)cccc4s3)sc2c1, the inhibition is reported as 69.9% (active). For C[C@@H](CN1CCC[C@H]1CN1C(N)=NC[C@@H]1Cc1ccccc1)N1C[C@@H](Cc2ccccc2)N(CCCC2CCCC2)C1=N, the inhibition was 7.61% (inactive). With CC(C)S(=O)(=O)c1csc(NC(=O)Nc2ccc(Cl)cc2)c1Cl the inhibition was 90.1% (active). For CC(=O)c1ccc(NC(=O)Nc2ccc([N+](=O)[O-])cc2C)cc1, the inhibition was 90.3% (active). With CC(C)CC(=O)N/C(N)=N/c1nc2ccccc2s1 the inhibition was 50% (active). For O=C(Nc1ccccc1)Nc1nnc(COc2ccccc2F)s1, the inhibition was 60.4% (active). For FC(F)Oc1ccccc1NC(=S)Nc1cccc(Cl)c1Cl, the inhibition was 44.5% (active). With Cc1cc(C)c(SCCc2ccncc2)c(C)c1 the inhibition was 95.5% (active). In the case of Cc1ccc(NC(=O)Nc2nnc(-c3ccncc3)s2)cc1, the inhibition is reported as 81.7% (active). With Cn1nccc1C(=O)NC1CCCc2c1cnn2-c1ccc(F)cc1F (stereo not given) the inhibition was 101% (active). With O=C(NCCc1ccc2c(c1)OCCO2)c1cc2ccccc2o1 the inhibition was 51.1% (active). With COC(=O)c1c(C)[nH]c(C(=O)/C=C/c2ccc(Cl)cc2)c1C the inhibition was 86.5% (active). For CCCC[C@@H]1CN=C(N)N1CCc1cc(C(F)(F)F)cc(C(F)(F)F)c1, the inhibition was -7.58% (inactive). With Cc1nc(N2CCOCC2)c2c(C)c(C(=O)Nc3ccc(C(F)(F)F)cc3)sc2n1 the inhibition was 81.9% (active). With CCCc1ccc(-c2c(C)sc(NC(=O)c3ccnn3C)c2C#N)cc1 the inhibition was 90.5% (active). For Cn1nccc1NC(=O)Nc1ccc(OC(F)(F)F)cc1, the inhibition was 73.2% (active). With CC(NC(=S)Nc1ccccc1)C1COc2ccccc2O1 (stereo not given) the inhibition was 87% (active). In the case of COc1cc(CC(=O)Nc2nc(-c3ccc(F)c(F)c3)cs2)cc(OC)c1OC, the inhibition is reported as 93.2% (active). For Cc1cccc(NC(=S)Nc2ccc(Cl)c(Cl)c2)c1, the inhibition was 90.8% (active). For Fc1ccccc1CNC(=S)Nc1ccc(Cl)cc1, the inhibition was 90.7% (active). In the case of COc1cc(NC(=O)c2cncc(-c3ccc(C#N)cc3)c2)cc(C(=O)Nc2cccc(C(F)(F)F)c2)c1, the inhibition is reported as 58.3% (active). In the case of CCC(C)N1C(=O)S/C(=C/c2ccc(Sc3nc4ccccc4[nH]3)o2)C1=O (stereo not given), the inhibition is reported as 91.4% (active). In the case of FC(F)(F)c1cccc(NC(=S)Nc2cccc(Cl)c2)c1, the inhibition is reported as 96.6% (active). In the case of O=[N+]([O-])c1ccc(N/N=C/c2ccccc2)cc1, the inhibition is reported as 81.9% (active). For Cc1cc(C(=O)CSc2nc(N)cc(=O)[nH]2)c(C)n1Cc1ccco1, the inhibition was 46.4% (active). For O=C(Nc1nc(-c2ccc3c(c2)OCO3)cs1)c1ccncc1, the inhibition was 42.8% (active). For NS(=O)(=O)c1ccc(NC(=S)Nc2ccc(Br)c(Cl)c2)cc1, the inhibition was 76% (active). With CCn1c(CNC(=O)c2cc(OC)c(OC)c(OC)c2)cc2cc(C)ccc21 the inhibition was 72.8% (active). With O=C(Nc1ccccc1)Nc1nc2ccccc2s1 the inhibition was 80.6% (active). In the case of Cc1nc2c(OCc3cccc(Cl)c3)cccn2c1N(C)CC1CC1, the inhibition is reported as 107% (active). With O=C(NNc1c2ccccc2nc2ccccc12)c1cc2ccccc2cc1O the inhibition was 31.4% (active). In the case of N#C[C@]1(S(=O)(=O)c2ccccc2)C[C@@H]2ON=C(c3cccc(Br)c3)[C@@H]2C1, the inhibition is reported as 90.7% (active). In the case of CCCOc1ccc(Cc2c(Cl)nc(SC)nc2NC)cc1, the inhibition is reported as 93.6% (active). For COc1cc(CNCc2ccc(OC)c3ccccc23)cc(OC)c1OC, the inhibition was 75.8% (active). With Cc1ccc(CC(=O)Nc2ccc(OC(F)F)c(Cl)c2)cc1C the inhibition was 89.8% (active). With O=C(NC1CCN(Cc2ccccc2)CC1)c1cc(Br)c(Br)[nH]1 the inhibition was 9.55% (inactive). For C/C(=N\NC(=O)c1ccc(C)cc1)C1C(=O)c2ccccc2C1=O, the inhibition was 58% (active). For O=C(Nc1ccccc1)c1ccccc1NC(=O)C(F)(F)F, the inhibition was 85% (active). In the case of O=C(Nc1ccc(OC(F)(F)F)cc1)c1ccc2c(c1)no[n+]2[O-], the inhibition is reported as 88.6% (active). In the case of CN(C)Cc1ccccc1C1(O)c2ccccc2CSc2ccccc21 (stereo not given), the inhibition is reported as -8.88% (inactive). For O=C(Nc1nc2ccc([N+](=O)[O-])cc2s1)c1ccncc1, the inhibition was 20.6% (active). In the case of C=C1c2c(Cl)ccc(O)c2C(O)=C2C(=O)[C@]3(O)C(O)=C(C(N)=O)C(=O)[C@@H](N(C)C)[C@@H]3[C@@H](O)C12 (stereo not given in full), the inhibition is reported as -13.7% (inactive). In the case of O=C(C/C(=N\NC(=O)c1ccccc1Br)C(F)(F)F)c1cccs1, the inhibition is reported as 82.3% (active). In the case of S=C(NCCCc1ccccc1)Nc1ccc(Br)cc1, the inhibition is reported as 91.8% (active). With COc1ccc(Sc2ccc(NC(=O)c3cccc(Cl)c3)cc2C#N)cc1 the inhibition was 77.8% (active). For CCOC(=O)N1CCN(C(=O)c2ccc3c(c2)N(Cc2ccc(C)cc2)CCS3)CC1, the inhibition was 63.9% (active). For CCCCC(=O)NNC(=S)NC(=O)C(c1ccccc1)c1ccccc1, the inhibition was -2.85% (inactive). In the case of c1ccc2c(c1)CSc1sccc1C2=C1CCNCC1, the inhibition is reported as -11.2% (inactive). With Fc1ccc(N2N=C(c3cccs3)CC2c2ccco2)c(F)c1 (stereo not given) the inhibition was -15.1% (inactive). For CCOC(=O)N1CCN(C(=O)C2CCN(c3ncnc4c3sc3cccc(F)c34)CC2)CC1, the inhibition was 94.4% (active). With Cc1ccc(NC(=O)CN(C)CC(=O)Nc2cccc(F)c2)cc1[N+](=O)[O-] the inhibition was 100% (active). In the case of CCN1CCC(O)(/C=C/c2ccc(C)cc2)C(C(=O)/C=C/c2ccc(C)cc2)C1 (stereo not given), the inhibition is reported as -14.1% (inactive). For CN1CCC[C@@H]1CCO[C@](C)(c1ccccc1)c1ccc(Cl)cc1, the inhibition was -12.2% (inactive).
